Measured values reported in PubChem BioAssay AID720648 (The Scripps Research Institute Molecular Screening Center, 2013).
Among all 370,000 compounds or so, about 3,100 (0.84%) were called active. What follows is part of a selection rich in actives, with near analogues and random picks from the rest. Values without a mark were called inactive.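 The calls were made as follows: active = inhibition above the mean of compounds lying between control limits plus 3 SD, set per campaign (cut at about 8.5% in these data); inactive = the rest.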

These compounds were tested against Disintegrin and metalloproteinase domain-containing protein 17 (Homo sapiens) (UniProt P78536) (assay: inhibition of ADAM17 peptide cleavage – biochemical, QFRET, primary screen (AID 720648;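 also: 0% = DMSO-only wells as the low control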)). Details: recombinant ADAM17, EDANS/DABCYL FRET peptide cleavage; at 6.95 µM; stronger effect = higher value.
Sequence of Disintegrin and metalloproteinase domain-containing protein 17 (Homo sapiens) (P78536 215-824 limits assumed): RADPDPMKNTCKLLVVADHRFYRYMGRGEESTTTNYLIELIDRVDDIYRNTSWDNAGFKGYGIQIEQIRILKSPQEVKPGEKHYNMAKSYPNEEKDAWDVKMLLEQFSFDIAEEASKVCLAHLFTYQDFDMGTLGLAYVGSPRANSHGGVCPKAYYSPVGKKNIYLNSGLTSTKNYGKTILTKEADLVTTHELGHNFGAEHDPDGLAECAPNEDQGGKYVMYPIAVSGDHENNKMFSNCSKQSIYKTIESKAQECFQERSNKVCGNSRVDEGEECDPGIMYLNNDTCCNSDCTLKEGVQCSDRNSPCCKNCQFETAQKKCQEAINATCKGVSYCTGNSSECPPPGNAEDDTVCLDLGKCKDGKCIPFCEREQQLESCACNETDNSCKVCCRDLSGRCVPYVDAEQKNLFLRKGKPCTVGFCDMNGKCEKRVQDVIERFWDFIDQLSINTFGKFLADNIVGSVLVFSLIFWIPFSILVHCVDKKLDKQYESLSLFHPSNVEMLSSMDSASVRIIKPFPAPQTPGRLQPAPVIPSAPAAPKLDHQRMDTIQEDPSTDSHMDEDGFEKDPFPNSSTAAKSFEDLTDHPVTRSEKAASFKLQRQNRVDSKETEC

Point of comparison: `Cc1c(C)c2ccc(OCC(=O)N3CCN(c4cccc(Cl)c4)CC3)cc2oc1=O`, inhibition -9.1%. Against it:
- CCOC(=O)c1csc(NC(=O)C2CCCN(S(=O)(=O)c3ccc(Cl)s3)C2)n1 (stereo not given) — higher, 1.07%
- COc1ccc([N+](=O)[O-])cc1NCC(=O)c1ccc(C)cc1 — higher, 0.13%
- Cc1ccccc1OS(=O)(=O)c1cccc([N+](=O)[O-])c1 — higher, 3.53%
- O=C(CSc1nc2c(c(=O)[nH]1)CCCC2)N1CCCCC1 — higher, -1.39%
- COc1cc(NC(=O)c2cc(-c3ccc(F)cc3OC(C)C)n[nH]2)cc(OC)c1OC — higher, 3.11%
- CC(C)Oc1cc(F)ccc1-c1cc(C(=O)Nc2ccc(F)cc2)[nH]n1 — higher, 2.41%
- O=C(N1CCOCC1)N1CC[C@H]2[C@H](CCCN2Cc2ccc(F)cc2)C1 — higher, -3.39%
- O=C(NC1CCC1)c1ccc(C#CC2CC2)cn1 — higher, -2.55%
- Cc1ccc(-n2c(Cc3cccs3)nnc2SCC(=O)OC(C)C)cc1 — higher, -0.84%
- CCn1c(SCC(=O)c2ccc(Cl)s2)nnc1-c1cccs1 — higher, -2.07%
- CCC(=O)Nc1ccc2c(c1)C(=O)N(C)[C@H]1CC[C@H](CC(=O)NCCOC)O[C@@H]1CO2 — higher, -1.85%
- COc1ccc(C#CCNCc2ccc(OC)cc2OC)cc1 — higher, -5.67%
- COC(=O)c1ccccc1-n1cc(COC(=O)NCCc2ccccc2)nn1 — higher, -7.96%
- CC1Cc2ccccc2N1S(=O)(=O)c1cccc(C(=O)NCC(c2ccco2)N2CCCC2)c1 (stereo not given) — higher, -2.28%
- CC1Cc2ccccc2N1S(=O)(=O)c1cccc(C(=O)OCC(=O)N2CCOCC2)c1 (stereo not given) — higher, -5.91%
- C=CCN1C(=O)[C@H](CC(=O)NCCCN2CCCC2=O)[C@@]2(C(=O)OCC)CCCC=C12 — higher, -6.27%
- Cc1ccc(NC(=O)CCNS(=O)(=O)c2ccc3c(c2)oc(=O)n3C)cc1C — higher, 1.53%
- COc1cccc(NC(=O)CCNS(=O)(=O)c2ccc3c(c2)oc(=O)n3C)c1 — higher, -2.66%
- Cc1cc(NS(=O)(=O)c2ccc(NC(=O)CSc3nnc(SCc4ccc(F)cc4)s3)cc2)nc(C)n1 — higher, 2.06%
- CCOC(=O)c1cccc(NC(=O)CCn2nnc3ccccc32)c1 — higher, -1.7%
- CCOC(=O)c1cccc(NC(=O)CN(c2ccc(C)cc2)S(=O)(=O)c2c(C)noc2C)c1 — higher, 7.3%
- O=C(OCC#CCSc1nnc(-c2ccco2)o1)c1ccc(F)cc1 — higher, -3.45%
- CN(C)Cc1cn(-c2ccc(-c3noc4c3C(=O)N(CC(=O)N3CCOCC3)CC4)cc2)nn1 — higher, -1.12%
- CSCCC(NC(=O)COc1ccccc1)C(=O)N1CCN(c2cccc(C(F)(F)F)c2)CC1 (stereo not given) — higher, 0.72%
- Cc1ccc(Cn2cc(CN3[C@@H](CC(C)C)COc4ccc(Cl)cc4S3(=O)=O)nn2)cc1 — higher, -0.49%
- CC1CC(=O)N(CC(=O)Nc2cccc(Cl)c2)c2ccccc2S1(=O)=O (stereo not given) — higher, 0.03%
- CN1C(=O)C(CC(=O)Nc2ccccc2)S/C1=N/c1nccs1 (stereo not given) — higher, -3.53%
- COc1cccc(CSc2nnc(-c3cccnc3)n2Cc2ccccc2)c1 — higher, -1.8%
- CCN1C(=O)[C@H]2[C@@H](c3ccc(C(F)(F)F)cc3)N[C@]3(CCCN(Cc4ccc(Br)cc4)C3=O)[C@H]2C1=O — higher, 0.02%
- O=C1[C@H]2[C@@H](c3ccc(C(F)(F)F)cc3)N[C@]3(CCCN(Cc4ccc(Cl)cc4)C3=O)[C@H]2C(=O)N1Cc1ccccc1 — higher, 6.3%
- O=C(NCc1ccco1)C1CCCN(S(=O)(=O)c2ccc(Cl)s2)C1 (stereo not given) — higher, -1.38%
- O=C(CNS(=O)(=O)c1ccccc1F)N1CCN(c2ccccn2)CC1 — higher, -2.81%
- Cc1cccc(OCCCC(=O)Nc2ccc(S(=O)(=O)N3CCCC3)cc2)c1 — higher, 3.89%
- Cc1ccc(C)c(OCCC(=O)Nc2cccc(S(=O)(=O)N3CCCC3)c2)c1 — higher, 1.33%
- CC(=O)Nc1ccc(OC[C@@H](O)CN2CCC(C(O)(c3ccccc3)c3ccccc3)CC2)cc1 — higher, 2.29%
- COc1ccc(F)cc1S(=O)(=O)N1CCCCC1 — higher, -4.65%
- COc1cc(C(=O)NNC(=O)c2ccc(S(=O)(=O)N3CCCCC3)cc2)cc(OC)c1OC — higher, 0.14%
- CCOC(=O)[C@@]12CCC3=C1N(CCC3)C(=O)[C@H](CC(=O)N1CCN(C(=O)c3ccco3)CC1)C2 — higher, -6.34%
- Cc1nc(CNc2ncnc3ccc(-c4ccc5c(c4)OCO5)cc23)cs1 — lower, -54.3%
- COC(=O)c1cccc(NS(C)(=O)=O)c1 — higher, -1.45%
- CS(=O)(=O)Nc1cccc(C2=NN(C(=O)c3cccc(F)c3)C(c3cccs3)C2)c1 (stereo not given) — higher, 1.09%
- Cc1ccc(C2CC(c3cccc(NS(C)(=O)=O)c3)=NN2S(C)(=O)=O)cc1 (stereo not given) — higher, -2.2%
- CCOc1ccc2nc(Cl)c(C3CC(c4ccccc4)=NN3C(=O)c3cccs3)cc2c1 (stereo not given) — higher, -2.13%
- CCS(=O)(=O)Nc1ccc(C2=NN(S(=O)(=O)c3ccc(F)cc3)C(c3ccco3)C2)cc1 (stereo not given) — higher, 3.46%
- COc1cccc(C2CC(c3cccs3)=NN2C(=O)CSC2=NCCS2)c1OC (stereo not given) — higher, -4.82%
- O=C(Nc1cc(Cl)cc(Cl)c1)OCCN1CCCC12CCC(c1ccccc1)CC2 (stereo not given) — higher, 1.56%
- CCOC(=O)[C@]12CCCCC/C=C\1N(Cc1ccc(OC)cc1)C(=O)[C@H]2CC(=O)NCCCN1CCCC1=O — higher, 5.47%
- Cc1cc(NS(=O)(=O)c2ccc(NC(=O)CSc3nnc(-c4ccc(C(C)(C)C)cc4)n3Cc3ccco3)cc2)nc(C)n1 — higher, 0.8%
- CC(C)(C)c1ccc(C(=O)Nc2cc(Cl)c(Br)cc2C(=O)O)cc1 — higher, 8.45%
- COC(=O)[C@]12C[C@H](CC(=O)N3CCOCC3)C(=O)N(Cc3ccc(Cl)cc3Cl)C1=C[C@H](C(C)C)O[C@@H]2C1CC1 — higher, -2%
- Cc1ccc(-n2c(SCC(=O)Nc3ccc(S(=O)(=O)Nc4nccs4)cc3)nnc2-c2ccccn2)cc1 — higher, 2.5%
- O=C1CC[C@@]23CCCN2C(=O)CCC[C@H]3[C@H]1Cc1ccccc1 — higher, -7.14%
- Cc1ccc(C(=O)NC23CC4CC(CC(C4)C2)C3)c(Cl)c1 — higher, -1.94%
- COc1ccccc1C(=O)NC(=S)NC12CC3CC(CC(C3)C1)C2 — higher, -0.66%
- COc1ccc(-c2cc(-c3nnc(SCC(=O)Nc4cccc5ccccc45)n3N)[nH]n2)cc1 — higher, -3.93%
- O=C(NCC1COc2ccccc2O1)c1ccc(NC(=O)c2cc(F)ccc2F)cc1 (stereo not given) — higher, 2.47%
- COc1ccc(/C=C2\CC3(OC(C)=O)CCCN2C3)cc1 (stereo not given) — higher, -3.86%
- Cc1ccccc1NC(=O)C1CCN(c2ncccn2)CC1 — lower, -12.7%
- O=C(NN1C(=O)C2C3C=CC(C4CC34)C2C1=O)c1ccc(Cl)cc1 (stereo not given) — lower, -30.5%
- O=C(NN1C(=O)C2C3C=CC(O3)C2C1=O)c1ccccc1 (stereo not given) — higher, 0.75%
- COc1ccc(N2CCN(CCNS(=O)(=O)c3ccc(C(C)(C)C)cc3)CC2)cc1 — higher, 1.38%
- CCCC[C@H]1C2CC(OC(=O)NCc3ccccc3)C(C2)[C@H]2CCCCN21 (stereo not given in full) — lower, -10.2%
- Cc1[nH]nc(-c2ccc(OCc3cnn(-c4ccccc4)c3)cc2O)c1Oc1ccc(Cl)cc1 — higher, 0.84%
- CC(C)N1CCCCC(NC(=O)C(C)(C)C)C1=O (stereo not given) — higher, -2.39%
- O=C(CSc1nnc(Nc2ccccc2F)s1)NC1CCCC1 — higher, -2.83%
- O=C(CSc1nnc(C2CC2)n1Cc1ccccc1)Nc1cccnc1Cl — higher, -2.91%

In the case of `COc1cccc(/C=N/NC(=O)c2cccc([N+](=O)[O-])c2)c1OS(=O)(=O)c1ccc(C)cc1`, the inhibition is reported as 9.36% (active).
With `CC(C)Oc1cc(F)ccc1-c1cc(C(=O)Nc2cccc(Cl)c2)[nH]n1` the inhibition was 12.5% (active).
`CCn1c(Cc2cccs2)nnc1SCC(=O)c1ccc(C)cc1` was tested, and the inhibition was 9.16% (active).
`CCCCn1ccnc1C(=O)c1cccc(S(=O)(=O)N2c3ccccc3CC2C)c1` (stereo not given) was tested, and the inhibition was 11.1% (active).
In the case of `COc1cc(NC(=O)CCS(=O)(=O)c2ccc3c(c2)oc(=O)n3C)cc(OC)c1`, the inhibition is reported as 8.71% (active).
With `CCOC(=O)c1cccc(NC(=O)CN(C)S(=O)(=O)c2ccc(-c3cocn3)s2)c1` the inhibition was 9.31% (active).
In the case of `O=C(COc1ccc(Cl)cc1)N1CCN(c2cccc(C(F)(F)F)c2)CC1`, the inhibition is reported as 13.9% (active).
`O=C(CC1SC(=Nc2ccccc2)N(Cc2ccccn2)C1=O)Nc1cccc(Cl)c1` (stereo not given) was tested, and the inhibition was 9.62% (active).
In the case of `O=C1[C@H]2[C@@H](c3ccc(C(F)(F)F)cc3)N[C@]3(CCCN(Cc4ccc(Br)cc4)C3=O)[C@H]2C(=O)N1Cc1ccccc1`, the inhibition is reported as 13.7% (active).
For `CC(=O)Nc1ccc(S(=O)(=O)N2CCN(CCCOc3cc(C)ccc3C)CC2)cc1`, the inhibition was 9.18% (active).
`COc1ccc(S(=O)(=O)N2CCCCC2)cc1Br` was tested, and the inhibition was 9.21% (active).
`CS(=O)(=O)Nc1cccc(C2=NN(S(=O)(=O)c3ccccc3)C(c3cccs3)C2)c1` (stereo not given) was tested, and the inhibition was 8.71% (active).
`CCOc1ccccc1C1CC(c2cccc(NS(C)(=O)=O)c2)=NN1C(=O)c1ccccc1` (stereo not given) was tested, and the inhibition was 12.6% (active).
With `COc1cccc(C2CC(c3ccccc3)=NN2S(=O)(=O)c2ccccc2)c1OC` (stereo not given) the inhibition was 14% (active).
In the case of `S=C(NCc1ccc(Cl)cc1)NC12CC3CC(CC(C3)C1)C2`, the inhibition is reported as 14.9% (active).
In the case of `COc1ccc(C(=O)NN2C(=O)C3C(c4ccccc4)C=CC(c4ccccc4)C3C2=O)cc1` (stereo not given), the inhibition is reported as 13.9% (active).
For `C=C(C)COc1ccc(-c2n[nH]c(C)c2-c2ccccc2)c(O)c1`, the inhibition was 10.9% (active).
In the case of `O=C(CSc1nnc(Nc2ccccc2)s1)Nc1cccnc1Cl`, the inhibition is reported as 8.69% (active).
